# TrxR1 substrate = rat thioredoxin reductase 1 substrate activity | AID 588456 | purified TrxR1 substrate turnover, NADPH consumption readout | 390,000 compounds, 0.01% hits | Potency, µM (series often up to 114 µM), inactives show top-dose activity change, negative = substrate turnover; also: potency is read from the fitted curve at half-maximal effect; nearly all actives have a fitted effect of over 50% in size
#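 Rat TrxR1, dispensed at 90 nM, was prereduced with 400 uM NADPH (final) for 5 min at ~22 deg C, then incubated with compound 15 min before 400 uM selenite. A first-read NADPH fluorescence drop versus no-compound background flagged substrates.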
# Giardia killer = Giardia lamblia killing. AID 540267. Giardia lamblia trophozoite viability. activity change, % at 7.66 µM, hits read low. 340,000 compounds, 0.15% hits; in the data active = activity change below about -80%; inconclusive = between about -30% and that limit;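 also: parasites exposed to compound for two days anaerobically before the ATP read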
#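 Giardia trophozoites, 100 cells per well, were exposed to compounds for 48 hrs at 37 deg C under anaerobic conditions; viability was then read as ATP content by bioluminescence after 15-30 min at room temperature.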
# PI4K2A inh = PI4K2A (human) kinase inhibition; Q9BTU6; purified PI4K2A, ADP-Glo luminescence, 1 h; active compounds read low; activity change, negative = inhibition, % at 76.9 µM; 420,000 compounds, 0.13% hits; AID 1346378; in the data active = activity change below about -50%; inconclusive = mostly about -30% to -49%;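 also: -100% = wells without enzyme as full effect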
# Target sequence (Q9BTU6 whole entry, looked up): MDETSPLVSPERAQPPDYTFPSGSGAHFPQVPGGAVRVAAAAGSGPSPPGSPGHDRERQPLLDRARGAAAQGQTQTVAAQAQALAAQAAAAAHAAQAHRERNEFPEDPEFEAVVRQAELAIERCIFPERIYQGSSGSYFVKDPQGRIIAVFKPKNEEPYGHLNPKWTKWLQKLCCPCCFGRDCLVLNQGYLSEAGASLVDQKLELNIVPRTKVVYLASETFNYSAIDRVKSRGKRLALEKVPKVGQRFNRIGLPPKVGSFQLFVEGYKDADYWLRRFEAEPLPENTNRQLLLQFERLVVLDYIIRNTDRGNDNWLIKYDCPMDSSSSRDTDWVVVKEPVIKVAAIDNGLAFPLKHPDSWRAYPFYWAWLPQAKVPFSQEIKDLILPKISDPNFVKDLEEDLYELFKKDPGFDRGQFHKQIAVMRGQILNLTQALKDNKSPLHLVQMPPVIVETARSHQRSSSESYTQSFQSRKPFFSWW
#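 PI4K2A activity was measured by ADP-Glo luminescence: enzyme (4 ug/mL stock) and phosphatidylinositol (1.2 mM stock) in Tris pH 7.5/MgCl2/EGTA/Triton X-100 buffer were reacted with ATP (300 microM stock) for one hour at ambient temperature.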
# Coupling enz = inhibits coupling enzyme system, counter-screen for aldolase hits; coupling enzyme system counterscreen, AmpLite Red fluorescence; activity change, negative = inhibition, % at 58.2 µM, hits read low; 290,000 compounds, 0.67% hits; in the data active = activity change below about -30%
#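 Counterscreen lacking aldolase: glyceraldehyde-3-phosphate coupling-enzyme reagent preincubated 10 min at RT with compound (at 57.5 uM final), then substrate/coupling system with AmpLite Red added; fluorescence read at 525/598 nm after 20 min RT.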
# rTrxR1 inhibitor = rat TrxR1 inhibition; Potency, µM (titrated, usually from 114 µM), without a hit: at the highest dose activity change, negative = inhibition, most hits filed as inhibitors; 390,000 compounds, 1% hits; recombinant rTrxR1, NADPH fluorescence consumption, selenite substrate; AID 588453; O89049; also: potency is read from the fitted curve at half-maximal effect; nearly all actives have a fitted effect of over 65% in size
#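 Rat TrxR1 (90 nM in the dispensed reagent) was pre-reduced with 400 uM NADPH for 5 min at room temperature, then incubated with compound for 15 min. After 400 uM selenite was added, NADPH fluorescence (Ex 340/Em 450 nm) was followed for 8 min.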
# GALK inh = blocks human galactokinase activity | 270,000 compounds, 0.007% hits | AID 1868 | Potency, µM (doses to about 57.5 µM), for inactives: top-dose activity change, negative = inhibition, usual class: inhibitors | Purified GALK, Kinase-Glo residual ATP luminescence; also: potency is read from the fitted curve at half-maximal effect
#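 5 nM enzyme, 35 uM ATP, 100 uM galactose, 20 mM HEPES pH8.0, 5 mM MgCl2; 1 h RT; residual ATP by Kinase-Glo Plus luminescence, qHTS format.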
# Starred values were filed as active, the others as inactive; u = inconclusive; x = no result given; ! = a repeat was not active; [ ] = remark or other dose. This is a sample that favours compounds with a hit; in the whole collection about 1.5% have one here. Unless noted, calls follow the shape of the dose curve; as a rule, active = well fitted curve in the direction sought with a large enough effect; inconclusive = small, poorly fitted or top-dose-only effect, or another doubt; inactive = no such curve, though single readings can be large; an effect the other way counts as inactive or inconclusive. Unless noted, % is scaled to controls: 0 for no effect and ±100 for the full control effect.
SMILES,TrxR1 substrate,Giardia killer,PI4K2A inh,Coupling enz,rTrxR1 inhibitor,GALK inh
CN(C)c1ccc(/C=C/c2ccnc3ccccc23)cc1Br,3%,x,x,x,6%,x
CC1=CC(=Nc2c(C)n(C)n(-c3ccccc3)c2=O)C=C(C)C1=O,-13%,-12,-6,-48*,u,-2%
COc1cccc(NC(=O)CN2CCN(C(=O)c3ccco3)CC2)c1,9%,-11,-3,x,71µM*,1%
COc1ccc2c(c1)N[C@@](CCNC=O)(c1[nH]c3ccccc3c1CCNC=O)C2=O,x,x,2,x,x,x
COC(=O)[C@@H]1[C@@H](C#N)C2(c3ccccc3-c3ccccc32)N(c2ccc(Cl)cc2)N1C#N,-4%,17,-2,-7,7.9µM*,-4%
COc1ccccc1C1C([N+](=O)[O-])=CC([N+](=O)[O-])=CN1C (centres undefined),-7%,-83*,-1,-6,u,1%
Cc1oc(/N=C/c2c(O)ccc3ccccc23)c(C#N)c1C,x,x,x,-30*,x,7%
O=S(=O)(NCc1ccccc1)c1ccc(S(=O)(=O)NCC2CCCO2)cc1 (centres undefined),-5%[57.1 µM],-2,1,-3,1.4µM*,-1%
Cc1ccc(C)c(NC(=O)C2CCCN2S(=O)(=O)c2cccc3cccnc23)c1 (centres undefined),x,x,-2,x,x,x
O=C(O)c1ccc(C2CCCCC2)cn1,4%,1,-18,-49*,10%,0%
O=C(Nc1cccc2c(=O)cc(-c3nn[nH]n3)oc12)c1ccc(OCCCCc2ccccc2)cc1,x,x,0,x,x,x
COc1ccc(OCC(=O)N/N=C\c2ccco2)cc1,-2%,1,-2,1,12%[57.1 µM],0%
CCc1ccc(S(=O)(=O)ON2C(=O)c3ccccc3C2=O)cc1,2%[57.1 µM],-29,-5,4,u,-1%
Cc1ccc(C(=O)NC(=S)Nc2ccc(S(=O)(=O)N3CCN(C)CC3)cc2)cc1,-9%,-6,1,1,50µM*,x
C=C1C(=O)O[C@@H]2[C@H]3O[C@]3(C)CCC=C(C)CC[C@@H]12,18%[57.1 µM],x,10,2,17µM*!,x
Cc1ccc(NCCC(=O)c2ccc(Cl)cc2)cc1C,14%,1,3,x,50µM*,0%
O=C(Nc1ccccc1)C1=C(c2ccccc2)S(=O)(=O)CCS1(=O)=O,-1%,-2,u,1,0.22µM*,-2%
COc1ccc(-c2[nH][nH]c(=O)c2NC(=O)c2ccccc2Br)cc1,x,x,-25,x,x,x
COCCOC(=O)/C(=C/c1ccc(OC(=O)c2ccccc2)cc1)C(C)=O,0%,-19,1,5,u,x
O=C(c1ccc([N+](=O)[O-])o1)N1CCCCCC1,-7%,-91*,4,x,u,x
COC(=O)[C@H]1C[C@]2(C(C=C(C)C)S(=O)(=O)c3ccccc3)c3ccccc3N[C@H]2N1 (some centres undefined),x,x,0,x,x,x
Cc1ccc(C)c(S(=O)(=O)C(C#N)c2nc3ccccc3nc2N2CCCC2)c1 (centres undefined),0%[57.1 µM],-4,-5,-36*,-15%[57.1 µM],1%
CC1CCC(NC(=O)CCc2cn(Cc3ccc(F)cc3)c3ccccc23)CC1 (centres undefined),-3%,x,-1,x,27%,x
CCOC(=O)CNC(=O)O[C@H]1C(=O)c2ccc(OC)cc2O[C@@H]1c1ccc2c(c1)OCO2,x,x,x,3,x,x
O=C(NNC(=O)c1ccc(NC(=O)c2ccccc2)cc1)c1ccc(F)cc1,16%,-14,-16,0,35%,-2%
SMILES,TrxR1 substrate,Giardia killer,PI4K2A inh,Coupling enz,rTrxR1 inhibitor,GALK inh
Cn1c(=O)c(=O)n(C)c2cc(S(=O)(=O)N3CCN(Cc4ccc5c(c4)OCO5)CC3)ccc21,x,x,-8,x,x,x
O=S(=O)(CCN1CCCCC1)Oc1ccc(Cl)cc1Cl,3%,-10,10,1,0.89µM*,-2%
CCCc1cc(NC(=O)CCl)n(-c2ccccc2)n1,-1%,-26,2,2,50µM*,0%
C=CCOc1c(Cl)cc(CNc2ccc(C)c(Cl)c2)cc1OC,x,x,x,-1,x,-1%
CC(=O)c1cccc(NC(=O)c2ccc([N+](=O)[O-])o2)c1,2%[57.1 µM],-88*,3,x,-3%[57.1 µM],x
CCOc1ccc(C(=O)CC(Sc2ccc(C)cc2)C(=O)O)cc1 (centres undefined),-10%[57.1 µM],4,-10,17,22%[57.1 µM],1%
OCCN1CCN(C(=S)c2ccc(Cl)c(Cl)c2)CC1,-9%,17,-5,-32*,-31%,0%
COc1cccc2c1C(=O)/C(=C/c1ccc(N(C)C)cc1)C2,1%,x,x,x,-3%,x
O=C(Nc1ccccc1)Oc1ccc[nH]c1=O,0%,14,-7,-44*,u,2%
COc1ccc(C(=O)NNC(=O)c2ccccn2)cc1,-1%,-14,-85*,-7,21%,22%
COC(=O)c1ccc2c(c1O)C(=O)c1ccccc1C2=O,10%,u,-21,-44*,21%,0%
CCCC1CCC2(CC1)CCC2OC(=S)NCc1cccc(OC)c1 (centres undefined),x,x,-3,x,x,x
Cc1ccccc1S(=O)(=O)NC1OC(=O)C(Cl)=C1Cl (centres undefined),-8%,13,-5,-1,13µM*,-1%
COC(=O)CCC(=O)OC1(C)C(=O)C=C2C=C(C3CC3)N(CC3CC3)C=C2C1=O (centres undefined),-16%,8,-18,-44*!,7%,-1%
CCOc1ccc(NC(=O)c2cnccn2)cc1,2%,u,3,4,4%[57.1 µM],2%
COC(=O)C1=C(C(=O)OC)[C@@H]2N(C)c3ccc(OC)cc3[C@@]23C[C@@H](C(=O)OC)N(C(C)=O)C3=N1,x,x,x,-1,x,x
COc1cc(/C=C(\C#N)C(=O)Nc2ccccn2)ccc1O,-11%[57.1 µM],-6,6,1,u,0%
O=C(Cn1c(=O)n2nc(-c3cccc(F)c3)nc2c2ccccc21)N1CCN(c2ccccc2F)CC1,12%[57.1 µM],x,2,x,21%[57.1 µM],x
COc1ccc(NC2C=CS(=O)(=O)C2)cc1 (centres undefined),7%,1,-6,4,16µM*,5%
Cc1ccc(NC(=O)CCCc2nnc3n(C)c(=O)c4sccc4n23)cc1F,9%,x,-3,x,18%,x
Cc1noc2nc(C(=O)O)nc(N3CCCCC3)c12,-2%,x,0,x,5%,x

# High-throughput results: PubChem, National Center for Advancing Translational Sciences (NCATS)
